Measurements: the supplement of paper PMC3334620
Whole data set: some 33,000 sequences, median “E-score (-0.5 to 0.5)” near -0.0014, cut for the highest 2% near 0.25. Only a selection was taken, and the highest values are over-represented in it overall.

biological target: T1, Cad1 (UniProt P24813); assay: PBM E-score (8-mer binding enrichment) (E-score (-0.5 to 0.5)); higher = stronger / more preferred TF binding; conditions: protein concentration: 100 nM; construct: GST-full length
T1 sequence: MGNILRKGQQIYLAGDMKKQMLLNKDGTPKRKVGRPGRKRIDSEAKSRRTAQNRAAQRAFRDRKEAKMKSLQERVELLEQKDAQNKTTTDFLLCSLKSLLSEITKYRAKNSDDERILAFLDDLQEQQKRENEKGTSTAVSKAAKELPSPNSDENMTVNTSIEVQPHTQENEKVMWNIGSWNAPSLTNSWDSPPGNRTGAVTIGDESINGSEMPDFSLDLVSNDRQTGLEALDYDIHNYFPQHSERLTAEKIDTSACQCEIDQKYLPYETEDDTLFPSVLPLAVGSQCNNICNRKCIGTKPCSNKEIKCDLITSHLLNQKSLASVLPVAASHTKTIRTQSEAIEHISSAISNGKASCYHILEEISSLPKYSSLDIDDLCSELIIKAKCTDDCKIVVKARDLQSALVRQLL
Protocol: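 Universal 'all 10-mer' protein binding microarrays (Agilent AMADID 015681) probed with GST-tagged S. cerevisiae TFs (full-length or DBD) made by in vitro transcription/translation (PURExpress), about 100-200 nM. Bound TF was detected with fluorescent anti-GST. Each ungapped 8-mer (which stands for itself and its reverse complement) is scored by the PBM enrichment score (E-score), a modified Wilcoxon-Mann-Whitney statistic from -0.5 to +0.5, computed with the Universal PBM Analysis Suite. Scale: above 0.35 generally sequence-specific binding.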

Sequence	PBM E-score
GAATGGTC	-0.0781
GGTGCATA	0.00671
GCTATATA	0.149
CAGCGGTC	-0.229
AGGTACAT	-0.172
CGTGATGA	0.0624
CGTTACGA	0.111
GACCTCCC	-0.247
TCCACGGA	0.282
CTCACGTA	-0.0707
TCCTCACA	-0.115
ACTCCACT	-0.0657
ATAATCGA	0.146
GCTAATAC	0.152
ACGTTTGA	0.0358
TACTTATA	0.0796
GTTGACAA	0.166
GACCGGGC	-0.104
CTTTGTCC	0.058
CCGATGGC	-0.118
ATCAATTG	0.186
CACTAGTA	0.0511
CATAGAGC	-0.22
CACCGATG	-0.179
ATAGCTAG	-0.106

Sequence	PBM E-score
CAATCGAA	0.0916
GATAGTGA	0.157
ATGACAAC	0.183
ATCGATGG	0.0786
TCGCGCAA	0.27
AATATCGT	0.272
GAGGTTCA	0.0769
CTTTGTTC	0.0827
ATCAGCAC	0.0147
AGCGAAAT	-0.184
GTCACTTA	0.151
ATTAGATG	0.263
CTCATTCA	0.0583
CATCGTGC	0.162
AAATTACT	0.314
CGCGGATC	0.0644
AAGCTCGC	0.224
AATCGCAT	0.0873
GCCAACAA	-0.0504
ACGAGACC	-0.00034
GCCTATAC	-0.214
AGTCGGCG	0.0599
CCTCCATA	-0.254
CCGGAAAA	0.215
GATTAGTA	0.31

Sequence	PBM E-score
CCCAGCGG	-0.264
TCTGAACA	0.184
CTTTGTAA	0.333
AAACTTAT	0.256
GGCATAAC	0.0911
AATAAGCA	0.343
TATTTCAA	0.309
TGTACCAA	-0.0377
GAGGTGGC	-0.149
CTTAACTA	0.283
CGAACAAA	0.28
ATTACTCG	0.221
CCAGAGCA	-0.00085
ATGGCCTG	0.0685
ACAGAAAC	0.116
ATAATCAT	0.252
AGGCCAAT	-0.0024
CGGCTAAA	-0.0162
CCTCGAAC	-0.0906
AACGGATG	-0.0154
GTTGGTAA	0.19
CTAATCCA	0.131
CCATTATC	0.0253
GGTTACTA	0.0723
GCACGTGA	0.0273

Sequence	PBM E-score
CCTAATAA	0.0868
TTTATAAA	0.261
TATTACAA	0.152
AGTAGATA	0.282
ATTTAACA	0.193
ACTTATAC	0.154
ATCCTTCA	-0.174
CGAGCGAC	0.0243
CTATCTTA	0.0111
CATATCAA	0.259
GTTATAAA	0.184
AATTAGTA	0.316
AGTAGTGG	0.0582
CAAATGGG	0.0861
GAATAATA	0.221
GCCCATAC	-0.1
AACGGGAA	0.00234
GTGATTAA	0.228
CACCGCCC	-0.0109
CATATTTA	0.232
CACGTCTG	0.134
ACCCGTTC	-0.0216
CGCAACAA	0.0963
GGGAAGAC	-0.154
CGTGCGAA	0.036

Sequence	PBM E-score
CATCTCCA	0.09
TTGGTAAA	0.073
AGGTGTAG	-0.128
ATTATAAA	0.276
CAAATATC	0.261
ACTAATGG	0.209
GGACTTGA	-0.232
ACAAATCA	0.279
AGCGGATA	-0.0234
CTTTCACA	0.209
ATTTCCGG	0.264
CGTAAACA	0.256
GCGGAAGC	0.0712
AGAAATTC	0.13
ATTATATG	0.211
CACGCGAA	0.0527
CCTGGTAG	-0.209
ATTGTCAA	0.084
TATTAATA	0.339
ACCCACTA	0.107
ACATTAAA	0.11
ACCAGATG	-0.0464
CTTATCAC	0.0836
AACCCCAT	-0.107
ACAAATTA	0.295

Sequence	PBM E-score
TCTGACAA	0.25
ACGGCGCT	-0.0736
ACAACCAC	0.056
GATAATGA	0.167
AGGTCCGG	0.0244
AGCTATCA	0.118
ACGCGCGA	0.139
CTCGGCAG	0.136
CGCTAGCA	-0.0293
CAACTCGA	0.175
AGTAAACT	0.105
AATAAGAG	0.0662
ACTGACAA	0.264
TTATATAA	0.427
AGAGCCCT	-0.122
ATTAATAG	0.275
ATTACGTG	0.163
ACTTATAA	0.279
ACGCTAGC	-0.0932
AATAAGCT	0.234
ACTAACAG	0.193
ATATCAAT	0.253
CTCGCGAA	0.0936
GGCACCTA	-0.156
TGACGTCA	0.334

Sequence	PBM E-score
TGACATAA	0.266
GACTAATC	0.362
GTTTATAA	0.264
ATAATTTA	0.236
AGGTAAAG	0.267
CCCTTTAA	-0.135
GCTTTGAA	0.108
AATTTCCG	0.24
AGAACGCG	0.0894
CAGGTCTC	-0.164
ATGTTAAC	0.0833
CCTAGTCA	-0.0765
CAACATCG	0.0708
ATTAATGG	0.239
ATTAGTTG	0.216
TTAAGCAA	-0.0269
ATCGCCCG	-0.0312
CCCTTGGA	0.00683
ATGCCTTC	-0.162
AAGCCTTG	0.00151
GATCCTAC	0.00192
GGAAGAAA	-0.0518
